Paper PMC7862700, “An all-to-all approach to the identification of sequence-specific readers for epigenetic DNA modifications on cytosine”

Tests used:
Assay in all cases: DAPPL (digital affinity profiling via proximity ligation, sequencing); 10 mM Tris-HCl pH 7.5, 50 mM NaCl, 1 mM DTT, 4% glycerol, room temperature, 30 min; GST-TFs on glutathione beads, 16-mer random dsDNA library, 0.1% formaldehyde crosslink after washing; high values mean tight binding
[1] = target: T1, FEV (Homo sapiens, UniProt Q99581 1-238); settings: protein: recombinant; tags: N-terminal GST; dsDNA, one strand shown
T1 sequence: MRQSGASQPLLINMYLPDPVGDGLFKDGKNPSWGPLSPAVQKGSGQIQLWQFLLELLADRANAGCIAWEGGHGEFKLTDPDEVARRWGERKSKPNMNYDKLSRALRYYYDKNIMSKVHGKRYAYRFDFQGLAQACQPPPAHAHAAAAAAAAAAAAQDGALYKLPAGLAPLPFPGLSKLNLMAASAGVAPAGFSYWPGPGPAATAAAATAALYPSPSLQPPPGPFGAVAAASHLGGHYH
In short: (§1)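 Binding signal is given per hexamer as its read frequency for a factor divided by its frequency in the tag-only sample. GST-fused human transcription factors were expressed in yeast, captured on glutathione beads, barcoded with DNA and pooled with that sample, then incubated with 200 nmole of a 16-mer random double-stranded DNA library in Tris/NaCl/DTT/glycerol buffer for 30 min at room temperature. The pools were then washed, crosslinked, proximity-ligated, amplified by PCR and sequenced on an Illumina NextSeq500.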

[2] = target: ETV5 (Homo sapiens, UniProt P41161 1-510); settings: protein: recombinant; tags: N-terminal GST; dsDNA, one strand shown
Chain of ETV5 (P41161 whole entry): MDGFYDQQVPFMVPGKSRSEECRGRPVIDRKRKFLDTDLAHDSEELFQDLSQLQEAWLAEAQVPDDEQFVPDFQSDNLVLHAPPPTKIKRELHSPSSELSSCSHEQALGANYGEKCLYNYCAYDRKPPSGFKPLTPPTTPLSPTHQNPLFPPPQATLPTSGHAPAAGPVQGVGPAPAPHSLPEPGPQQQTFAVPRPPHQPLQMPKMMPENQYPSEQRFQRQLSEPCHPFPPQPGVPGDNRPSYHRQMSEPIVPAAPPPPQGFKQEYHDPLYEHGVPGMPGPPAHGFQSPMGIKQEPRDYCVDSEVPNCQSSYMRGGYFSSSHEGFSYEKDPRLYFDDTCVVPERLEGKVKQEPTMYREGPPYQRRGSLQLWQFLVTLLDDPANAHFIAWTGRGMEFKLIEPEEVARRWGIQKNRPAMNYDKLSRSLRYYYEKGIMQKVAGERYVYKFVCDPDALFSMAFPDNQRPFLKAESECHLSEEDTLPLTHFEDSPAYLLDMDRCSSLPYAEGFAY
In short: as §1

[3] = target: HSF1 (Homo sapiens, UniProt Q00613 1-529); settings: protein: recombinant; tags: N-terminal GST; chain copies: 3; dsDNA, one strand shown
Chain of HSF1 (Q00613 whole entry): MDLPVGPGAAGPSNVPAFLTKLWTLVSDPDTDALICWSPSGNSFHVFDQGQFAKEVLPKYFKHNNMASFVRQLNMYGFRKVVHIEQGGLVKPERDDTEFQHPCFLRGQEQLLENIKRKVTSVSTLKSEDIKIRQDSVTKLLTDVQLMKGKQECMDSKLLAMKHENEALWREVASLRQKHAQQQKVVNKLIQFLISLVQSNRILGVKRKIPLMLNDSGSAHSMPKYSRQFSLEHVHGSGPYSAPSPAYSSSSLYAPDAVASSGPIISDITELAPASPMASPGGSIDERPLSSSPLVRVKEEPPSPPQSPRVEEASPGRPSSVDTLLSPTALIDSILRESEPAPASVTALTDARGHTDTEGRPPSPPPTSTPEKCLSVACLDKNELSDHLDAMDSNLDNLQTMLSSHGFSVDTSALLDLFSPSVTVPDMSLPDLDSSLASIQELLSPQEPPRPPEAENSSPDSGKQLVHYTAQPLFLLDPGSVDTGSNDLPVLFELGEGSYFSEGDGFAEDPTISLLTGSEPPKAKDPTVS
In short: as §1

[4] = target: T2, SPIC (Homo sapiens, UniProt Q8N5J4 1-248); settings: protein: recombinant; tags: N-terminal GST; dsDNA, one strand shown
T2 sequence: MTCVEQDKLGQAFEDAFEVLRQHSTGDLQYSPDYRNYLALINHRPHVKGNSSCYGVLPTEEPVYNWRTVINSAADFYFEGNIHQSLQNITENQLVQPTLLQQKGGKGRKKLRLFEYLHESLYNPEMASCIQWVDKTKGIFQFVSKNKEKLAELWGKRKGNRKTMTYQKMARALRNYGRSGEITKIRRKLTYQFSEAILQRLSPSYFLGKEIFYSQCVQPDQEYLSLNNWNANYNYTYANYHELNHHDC
In short: as §1

[5] = target: ELF4 (Homo sapiens, UniProt Q99607 1-663); settings: protein: recombinant; tags: N-terminal GST; dsDNA, one strand shown
Chain of ELF4 (Q99607 whole entry): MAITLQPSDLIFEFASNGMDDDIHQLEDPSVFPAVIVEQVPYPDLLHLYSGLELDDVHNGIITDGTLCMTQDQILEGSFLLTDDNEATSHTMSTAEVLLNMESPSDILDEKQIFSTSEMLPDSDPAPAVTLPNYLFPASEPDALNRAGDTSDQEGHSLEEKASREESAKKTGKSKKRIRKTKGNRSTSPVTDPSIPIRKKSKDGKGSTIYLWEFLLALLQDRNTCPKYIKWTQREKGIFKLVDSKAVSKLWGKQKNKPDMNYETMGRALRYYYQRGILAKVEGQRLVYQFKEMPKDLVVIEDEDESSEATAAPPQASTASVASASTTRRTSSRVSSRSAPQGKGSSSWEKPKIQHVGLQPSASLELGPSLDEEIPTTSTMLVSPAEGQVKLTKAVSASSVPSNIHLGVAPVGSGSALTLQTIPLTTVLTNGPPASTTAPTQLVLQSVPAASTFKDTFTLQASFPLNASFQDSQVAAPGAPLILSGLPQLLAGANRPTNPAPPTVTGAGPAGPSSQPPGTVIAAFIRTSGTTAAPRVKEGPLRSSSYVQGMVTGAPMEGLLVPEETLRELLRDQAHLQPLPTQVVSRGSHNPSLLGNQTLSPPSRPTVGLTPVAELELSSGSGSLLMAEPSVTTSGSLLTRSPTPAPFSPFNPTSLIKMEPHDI
In short: as §1

[6] = target: T3, ELK4 (Homo sapiens, UniProt P28324-2 1-405); settings: protein: recombinant; tags: N-terminal GST; dsDNA, one strand shown
T3 sequence: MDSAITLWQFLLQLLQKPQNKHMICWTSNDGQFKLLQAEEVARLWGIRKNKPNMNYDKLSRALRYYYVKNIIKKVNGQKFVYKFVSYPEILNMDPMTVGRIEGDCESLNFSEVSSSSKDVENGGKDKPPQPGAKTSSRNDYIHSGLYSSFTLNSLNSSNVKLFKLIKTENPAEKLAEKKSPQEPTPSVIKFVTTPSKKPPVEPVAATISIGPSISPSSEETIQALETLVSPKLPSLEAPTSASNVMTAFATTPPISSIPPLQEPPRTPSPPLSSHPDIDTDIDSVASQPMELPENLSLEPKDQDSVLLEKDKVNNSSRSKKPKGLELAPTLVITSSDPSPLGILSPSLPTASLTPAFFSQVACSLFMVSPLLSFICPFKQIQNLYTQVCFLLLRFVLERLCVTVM
In short: as §1

[7] = target: T4, ETV2 (Homo sapiens, UniProt O00321 1-342); settings: protein: recombinant; tags: N-terminal GST; dsDNA, one strand shown
T4 sequence: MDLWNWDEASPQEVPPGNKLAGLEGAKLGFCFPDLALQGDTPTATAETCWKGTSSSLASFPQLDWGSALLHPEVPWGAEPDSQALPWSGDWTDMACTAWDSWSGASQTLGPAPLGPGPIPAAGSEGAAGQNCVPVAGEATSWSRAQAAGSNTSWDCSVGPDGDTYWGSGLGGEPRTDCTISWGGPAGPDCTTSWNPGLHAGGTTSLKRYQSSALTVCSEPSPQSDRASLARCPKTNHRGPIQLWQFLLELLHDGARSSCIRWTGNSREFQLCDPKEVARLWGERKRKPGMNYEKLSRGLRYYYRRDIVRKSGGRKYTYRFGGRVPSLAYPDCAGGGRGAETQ
In short: as §1

[8] = target: T5, ELF3 (Homo sapiens, UniProt P78545 1-371); settings: protein: recombinant; tags: N-terminal GST; dsDNA, one strand shown
T5 sequence: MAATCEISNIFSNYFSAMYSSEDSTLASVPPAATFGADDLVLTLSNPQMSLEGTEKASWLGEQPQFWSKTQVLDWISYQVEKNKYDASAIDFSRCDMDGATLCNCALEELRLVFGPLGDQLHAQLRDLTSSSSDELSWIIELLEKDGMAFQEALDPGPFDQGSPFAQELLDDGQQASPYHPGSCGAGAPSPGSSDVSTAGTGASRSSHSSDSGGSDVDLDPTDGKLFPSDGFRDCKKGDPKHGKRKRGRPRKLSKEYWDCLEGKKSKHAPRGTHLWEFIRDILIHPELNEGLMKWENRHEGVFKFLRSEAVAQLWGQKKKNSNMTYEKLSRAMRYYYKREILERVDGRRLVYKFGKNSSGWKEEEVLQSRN
In short: as §1

[9] = target: CRX (Homo sapiens, UniProt O43186 1-299); settings: protein: recombinant; tags: N-terminal GST; dsDNA, one strand shown
Chain of CRX (O43186 whole entry): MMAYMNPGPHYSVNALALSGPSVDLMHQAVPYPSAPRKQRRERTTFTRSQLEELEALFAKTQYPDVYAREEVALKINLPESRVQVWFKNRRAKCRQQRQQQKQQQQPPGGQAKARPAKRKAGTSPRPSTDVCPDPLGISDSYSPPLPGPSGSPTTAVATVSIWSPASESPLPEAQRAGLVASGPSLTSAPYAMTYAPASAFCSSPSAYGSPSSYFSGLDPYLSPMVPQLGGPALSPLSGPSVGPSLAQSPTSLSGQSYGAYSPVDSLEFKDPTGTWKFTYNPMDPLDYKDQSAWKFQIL
In short: as §1

[10] = target: ETV1 (Homo sapiens, UniProt P50549 1-477); settings: protein: recombinant; tags: N-terminal GST; dsDNA, one strand shown
Chain of ETV1 (P50549 whole entry): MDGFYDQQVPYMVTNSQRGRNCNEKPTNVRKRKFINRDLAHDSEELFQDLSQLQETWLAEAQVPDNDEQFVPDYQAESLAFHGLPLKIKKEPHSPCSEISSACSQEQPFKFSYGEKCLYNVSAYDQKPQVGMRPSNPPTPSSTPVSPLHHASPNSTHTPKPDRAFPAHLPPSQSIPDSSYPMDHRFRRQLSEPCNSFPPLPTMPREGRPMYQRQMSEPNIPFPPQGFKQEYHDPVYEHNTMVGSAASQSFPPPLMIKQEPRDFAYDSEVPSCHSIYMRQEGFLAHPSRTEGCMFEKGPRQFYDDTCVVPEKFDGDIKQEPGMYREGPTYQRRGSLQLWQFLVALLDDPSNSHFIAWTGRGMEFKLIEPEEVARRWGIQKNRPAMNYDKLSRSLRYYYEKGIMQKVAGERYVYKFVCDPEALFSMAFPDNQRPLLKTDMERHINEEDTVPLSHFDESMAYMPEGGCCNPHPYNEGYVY
In short: as §1

[11] = target: T6, ERF (Homo sapiens, UniProt P50548 1-548); settings: protein: recombinant; tags: N-terminal GST; dsDNA, one strand shown
T6 sequence: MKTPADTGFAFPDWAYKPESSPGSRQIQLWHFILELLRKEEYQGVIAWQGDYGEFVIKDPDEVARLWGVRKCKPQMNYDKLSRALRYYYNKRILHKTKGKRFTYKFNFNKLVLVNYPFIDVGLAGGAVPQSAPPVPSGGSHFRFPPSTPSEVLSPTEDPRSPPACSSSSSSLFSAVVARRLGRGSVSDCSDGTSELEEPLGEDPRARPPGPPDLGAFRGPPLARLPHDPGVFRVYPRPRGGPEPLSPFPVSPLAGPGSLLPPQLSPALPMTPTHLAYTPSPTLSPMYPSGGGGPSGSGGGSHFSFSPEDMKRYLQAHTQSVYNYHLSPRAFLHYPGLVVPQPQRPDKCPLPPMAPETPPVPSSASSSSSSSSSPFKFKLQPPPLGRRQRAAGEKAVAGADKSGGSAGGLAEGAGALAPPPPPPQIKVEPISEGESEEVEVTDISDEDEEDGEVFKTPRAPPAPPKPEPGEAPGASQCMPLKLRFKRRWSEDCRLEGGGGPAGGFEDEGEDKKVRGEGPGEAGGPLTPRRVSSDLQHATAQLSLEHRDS
In short: as §1

[12] = target: T7, ETV3L (Homo sapiens, UniProt Q6ZN32 1-361); settings: protein: recombinant; tags: N-terminal GST; dsDNA, one strand shown
T7 sequence: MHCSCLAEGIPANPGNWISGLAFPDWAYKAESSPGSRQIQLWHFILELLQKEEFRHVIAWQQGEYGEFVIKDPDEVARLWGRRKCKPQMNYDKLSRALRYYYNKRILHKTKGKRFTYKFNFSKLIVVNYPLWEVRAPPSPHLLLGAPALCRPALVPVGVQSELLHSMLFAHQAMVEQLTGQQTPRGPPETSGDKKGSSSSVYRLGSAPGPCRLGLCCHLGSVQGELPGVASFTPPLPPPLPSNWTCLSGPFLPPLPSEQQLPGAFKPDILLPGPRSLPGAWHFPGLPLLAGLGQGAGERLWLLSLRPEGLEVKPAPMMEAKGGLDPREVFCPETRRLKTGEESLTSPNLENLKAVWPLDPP
In short: as §1

[13] = target: T8, ETS2 (Homo sapiens, UniProt P15036 1-469); settings: protein: recombinant; tags: N-terminal GST; dsDNA, one strand shown
T8 sequence: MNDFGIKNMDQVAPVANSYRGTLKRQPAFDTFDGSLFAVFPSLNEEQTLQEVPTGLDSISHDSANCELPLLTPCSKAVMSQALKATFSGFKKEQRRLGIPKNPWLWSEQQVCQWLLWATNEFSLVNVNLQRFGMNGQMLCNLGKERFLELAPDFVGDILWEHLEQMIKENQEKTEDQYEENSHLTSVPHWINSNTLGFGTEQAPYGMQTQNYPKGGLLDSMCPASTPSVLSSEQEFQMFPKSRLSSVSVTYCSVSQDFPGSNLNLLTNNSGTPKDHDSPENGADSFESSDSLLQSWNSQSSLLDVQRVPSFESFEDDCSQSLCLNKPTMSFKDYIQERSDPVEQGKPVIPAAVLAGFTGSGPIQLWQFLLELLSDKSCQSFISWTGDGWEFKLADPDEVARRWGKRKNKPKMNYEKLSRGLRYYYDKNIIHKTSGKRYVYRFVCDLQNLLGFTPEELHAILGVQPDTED
In short: as §1

[14] = target: T9, SPDEF (Homo sapiens, UniProt O95238 1-335); settings: protein: recombinant; tags: N-terminal GST; dsDNA, one strand shown
T9 sequence: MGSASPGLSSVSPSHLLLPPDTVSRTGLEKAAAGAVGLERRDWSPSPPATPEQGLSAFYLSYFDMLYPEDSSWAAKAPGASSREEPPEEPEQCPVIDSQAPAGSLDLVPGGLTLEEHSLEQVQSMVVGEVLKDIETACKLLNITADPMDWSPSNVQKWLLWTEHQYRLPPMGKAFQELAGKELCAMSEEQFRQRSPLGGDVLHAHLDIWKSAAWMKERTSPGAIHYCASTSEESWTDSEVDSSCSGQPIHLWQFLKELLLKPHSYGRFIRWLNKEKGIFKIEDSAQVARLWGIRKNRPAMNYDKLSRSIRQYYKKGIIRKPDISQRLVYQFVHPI
In short: as §1

[15] = target: T10, ETV7 (Homo sapiens, UniProt Q9Y603 1-341); settings: protein: recombinant; tags: N-terminal GST; dsDNA, one strand shown
T10 sequence: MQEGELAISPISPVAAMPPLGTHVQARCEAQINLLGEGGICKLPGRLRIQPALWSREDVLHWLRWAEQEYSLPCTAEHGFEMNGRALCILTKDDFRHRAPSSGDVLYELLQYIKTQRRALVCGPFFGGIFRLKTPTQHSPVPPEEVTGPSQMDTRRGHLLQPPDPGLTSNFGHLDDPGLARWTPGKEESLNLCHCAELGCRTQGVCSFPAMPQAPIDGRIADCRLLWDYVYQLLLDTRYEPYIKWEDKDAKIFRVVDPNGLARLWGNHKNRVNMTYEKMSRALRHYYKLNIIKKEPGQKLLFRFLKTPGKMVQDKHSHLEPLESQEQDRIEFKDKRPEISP
In short: as §1

[16] = target: T11, ELF5 (Homo sapiens, UniProt Q9UKW6-2 1-255); settings: protein: recombinant; tags: N-terminal GST; dsDNA, one strand shown
T11 sequence: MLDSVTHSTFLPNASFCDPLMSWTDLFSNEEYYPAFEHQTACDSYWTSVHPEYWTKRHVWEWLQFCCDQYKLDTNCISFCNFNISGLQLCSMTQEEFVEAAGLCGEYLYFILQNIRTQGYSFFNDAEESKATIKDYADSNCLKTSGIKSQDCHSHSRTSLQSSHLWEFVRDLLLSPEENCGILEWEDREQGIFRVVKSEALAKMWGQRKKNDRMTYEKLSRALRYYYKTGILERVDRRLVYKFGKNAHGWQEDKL
In short: as §1

[17] = target: T12, ETV3 (Homo sapiens, UniProt P41162-2 1-143); settings: protein: recombinant; tags: N-terminal GST; dsDNA, one strand shown
T12 sequence: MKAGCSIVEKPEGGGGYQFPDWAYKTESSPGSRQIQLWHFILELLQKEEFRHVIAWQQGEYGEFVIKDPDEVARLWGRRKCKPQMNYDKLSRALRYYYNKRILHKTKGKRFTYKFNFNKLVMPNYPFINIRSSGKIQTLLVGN
In short: as §1

[18] = target: ETV6 (Homo sapiens, UniProt P41212 1-452); settings: protein: recombinant; tags: N-terminal GST; dsDNA, one strand shown
Chain of ETV6 (P41212 whole entry): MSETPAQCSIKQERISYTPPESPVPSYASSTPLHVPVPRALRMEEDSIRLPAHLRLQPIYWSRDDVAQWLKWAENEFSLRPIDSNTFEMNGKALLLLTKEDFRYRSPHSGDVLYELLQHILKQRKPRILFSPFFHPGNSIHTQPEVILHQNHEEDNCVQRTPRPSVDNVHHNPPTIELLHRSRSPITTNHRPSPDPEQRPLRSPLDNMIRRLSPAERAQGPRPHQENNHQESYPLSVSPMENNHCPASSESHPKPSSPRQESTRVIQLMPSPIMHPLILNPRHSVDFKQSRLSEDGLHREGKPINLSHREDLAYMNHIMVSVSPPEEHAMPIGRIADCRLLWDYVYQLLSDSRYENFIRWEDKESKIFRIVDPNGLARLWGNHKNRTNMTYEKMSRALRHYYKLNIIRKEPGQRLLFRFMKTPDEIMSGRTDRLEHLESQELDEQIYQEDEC
In short: as §1

CATATT
binding signal [1]: 1.22 fold enrichment (6-mer frequency, TF over GST control) | binding signal [2]: 1.26 fold enrichment (6-mer frequency, TF over GST control) | binding signal [3]: 1.31 fold enrichment (6-mer frequency, TF over GST control) | binding signal [4]: 1.12 fold enrichment (6-mer frequency, TF over GST control) | binding signal [5]: 1.32 fold enrichment (6-mer frequency, TF over GST control) | binding signal [6]: 1.29 fold enrichment (6-mer frequency, TF over GST control) | binding signal [7]: 1.43 fold enrichment (6-mer frequency, TF over GST control) | binding signal [8]: 1.35 fold enrichment (6-mer frequency, TF over GST control) | binding signal [9]: 1.33 fold enrichment (6-mer frequency, TF over GST control) | binding signal [10]: 1.25 fold enrichment (6-mer frequency, TF over GST control) | binding signal [11]: 1.32 fold enrichment (6-mer frequency, TF over GST control) | binding signal [12]: 1.29 fold enrichment (6-mer frequency, TF over GST control) | binding signal [13]: 1.22 fold enrichment (6-mer frequency, TF over GST control) | binding signal [14]: 1.24 fold enrichment (6-mer frequency, TF over GST control) | binding signal [15]: 1.19 fold enrichment (6-mer frequency, TF over GST control) | binding signal [16]: 1.23 fold enrichment (6-mer frequency, TF over GST control) | binding signal [17]: 1.24 fold enrichment (6-mer frequency, TF over GST control) | binding signal [18]: 1.25 fold enrichment (6-mer frequency, TF over GST control)
